The text below walks through data of PubChem BioAssay.

For experiment [1], the system named is PRMT1 (protein arginine N-methyltransferase 1). As to the kind of experiment: PRMT1 binders on small-molecule microarrays, primary screen, biochemical, small-molecule microarray, 635 nm fluorescence (AID 1088).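 Note: binding of Prmt1 protein to compounds spotted on small-molecule microarray slides.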 Particulars: small-molecule microarray binding, higher = more signal.
Experiment [2] can be described thus: yeast growth modulation, basal conditions, primary screen, YJM789 clinical isolate, OD600, 24 h (AID 1089).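 Note: growth of clinical yeast isolate S. cerevisiae YJM 789 seeded 1000 cells per well; test concentration not given here.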 Particulars: S. cerevisiae YJM789 growth, higher = more signal, called active from +8 up or from −8 down.
The nature of experiment [3]: fission yeast growth modulation, primary screen, strain 972, OD600, 24 h, no modulator (AID 1090).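 Note: basal condition with compound alone and no growth modifier present; test concentration not given here.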 Particulars: S. pombe 972 growth, higher = more signal, called active from +8 up or from −8 down.
Experiment [4] is described as follows: S. cerevisiae growth modulation with rapamycin, primary screen, strain BY4716, OD600, 96 h (AID 1091). Note: test concentration not given here. Particulars: higher = more signal, called active from +8 up or from −8 down.
Experiment [5] addresses Torsin-1A-interacting protein 2 (Homo sapiens) (UniProt Q8NFQ8). The experiment can be described thus: LULL1 binders on small-molecule microarray, primary screen, cell lysate, human LULL1 lysate, 635/667 nm fluorescence (AID 1092).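 Note: probe is lysate of COS7 cells overexpressing human LULL1; score merges per-feature 667 nm fluorescence with signal-to-noise.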 The following applies: hLULL1 lysate binding, 635 nm fluorescence, higher = more signal.
Experiment [6] is described as follows: E. coli growth modulation, two-sided OD650, primary screen, E. coli filamentation project, strain DRC41, 24 h (AID 1093).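 Note: MC1000 strain lacking acrAB efflux and sulA so SOS filamentation is blocked; test concentration not given here.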 Particulars: OD650, 24 h, higher = more signal, called active from +8 up or from −8 down.
Experiment [7] is described as follows: small-molecule microarray binders of probe aLefty2, primary screen, biochemical, biotinylated probe, 635/667 nm fluorescence (AID 1094).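 Note: score merges spot fluorescence near 667 nm with spot signal-to-noise ratio.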 Particulars: higher = more signal.
Experiment [8] relates to Noggin (protein binding on small-molecule microarray). As to the kind of experiment: Noggin binders on small-molecule microarray, primary screen, biochemical, 635/667 nm fluorescence (AID 1095).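 Note: score merges 667 nm feature fluorescence with signal to noise over triplicate slides.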 The following applies: 635 nm fluorescence, higher = more signal.
In experiment [9] the target is Neurogenic locus notch homolog protein 3 (Homo sapiens) (UniProt Q9UM47). The experiment can be described thus: NOTCH3 binders on small-molecule microarray, primary screen, biochemical, 635/667 nm fluorescence (AID 1096). The following applies: NOTCH3 binding, 635 nm fluorescence, higher = more signal.
Chain of Neurogenic locus notch homolog protein 3 (Homo sapiens) (Q9UM47 whole entry, looked up): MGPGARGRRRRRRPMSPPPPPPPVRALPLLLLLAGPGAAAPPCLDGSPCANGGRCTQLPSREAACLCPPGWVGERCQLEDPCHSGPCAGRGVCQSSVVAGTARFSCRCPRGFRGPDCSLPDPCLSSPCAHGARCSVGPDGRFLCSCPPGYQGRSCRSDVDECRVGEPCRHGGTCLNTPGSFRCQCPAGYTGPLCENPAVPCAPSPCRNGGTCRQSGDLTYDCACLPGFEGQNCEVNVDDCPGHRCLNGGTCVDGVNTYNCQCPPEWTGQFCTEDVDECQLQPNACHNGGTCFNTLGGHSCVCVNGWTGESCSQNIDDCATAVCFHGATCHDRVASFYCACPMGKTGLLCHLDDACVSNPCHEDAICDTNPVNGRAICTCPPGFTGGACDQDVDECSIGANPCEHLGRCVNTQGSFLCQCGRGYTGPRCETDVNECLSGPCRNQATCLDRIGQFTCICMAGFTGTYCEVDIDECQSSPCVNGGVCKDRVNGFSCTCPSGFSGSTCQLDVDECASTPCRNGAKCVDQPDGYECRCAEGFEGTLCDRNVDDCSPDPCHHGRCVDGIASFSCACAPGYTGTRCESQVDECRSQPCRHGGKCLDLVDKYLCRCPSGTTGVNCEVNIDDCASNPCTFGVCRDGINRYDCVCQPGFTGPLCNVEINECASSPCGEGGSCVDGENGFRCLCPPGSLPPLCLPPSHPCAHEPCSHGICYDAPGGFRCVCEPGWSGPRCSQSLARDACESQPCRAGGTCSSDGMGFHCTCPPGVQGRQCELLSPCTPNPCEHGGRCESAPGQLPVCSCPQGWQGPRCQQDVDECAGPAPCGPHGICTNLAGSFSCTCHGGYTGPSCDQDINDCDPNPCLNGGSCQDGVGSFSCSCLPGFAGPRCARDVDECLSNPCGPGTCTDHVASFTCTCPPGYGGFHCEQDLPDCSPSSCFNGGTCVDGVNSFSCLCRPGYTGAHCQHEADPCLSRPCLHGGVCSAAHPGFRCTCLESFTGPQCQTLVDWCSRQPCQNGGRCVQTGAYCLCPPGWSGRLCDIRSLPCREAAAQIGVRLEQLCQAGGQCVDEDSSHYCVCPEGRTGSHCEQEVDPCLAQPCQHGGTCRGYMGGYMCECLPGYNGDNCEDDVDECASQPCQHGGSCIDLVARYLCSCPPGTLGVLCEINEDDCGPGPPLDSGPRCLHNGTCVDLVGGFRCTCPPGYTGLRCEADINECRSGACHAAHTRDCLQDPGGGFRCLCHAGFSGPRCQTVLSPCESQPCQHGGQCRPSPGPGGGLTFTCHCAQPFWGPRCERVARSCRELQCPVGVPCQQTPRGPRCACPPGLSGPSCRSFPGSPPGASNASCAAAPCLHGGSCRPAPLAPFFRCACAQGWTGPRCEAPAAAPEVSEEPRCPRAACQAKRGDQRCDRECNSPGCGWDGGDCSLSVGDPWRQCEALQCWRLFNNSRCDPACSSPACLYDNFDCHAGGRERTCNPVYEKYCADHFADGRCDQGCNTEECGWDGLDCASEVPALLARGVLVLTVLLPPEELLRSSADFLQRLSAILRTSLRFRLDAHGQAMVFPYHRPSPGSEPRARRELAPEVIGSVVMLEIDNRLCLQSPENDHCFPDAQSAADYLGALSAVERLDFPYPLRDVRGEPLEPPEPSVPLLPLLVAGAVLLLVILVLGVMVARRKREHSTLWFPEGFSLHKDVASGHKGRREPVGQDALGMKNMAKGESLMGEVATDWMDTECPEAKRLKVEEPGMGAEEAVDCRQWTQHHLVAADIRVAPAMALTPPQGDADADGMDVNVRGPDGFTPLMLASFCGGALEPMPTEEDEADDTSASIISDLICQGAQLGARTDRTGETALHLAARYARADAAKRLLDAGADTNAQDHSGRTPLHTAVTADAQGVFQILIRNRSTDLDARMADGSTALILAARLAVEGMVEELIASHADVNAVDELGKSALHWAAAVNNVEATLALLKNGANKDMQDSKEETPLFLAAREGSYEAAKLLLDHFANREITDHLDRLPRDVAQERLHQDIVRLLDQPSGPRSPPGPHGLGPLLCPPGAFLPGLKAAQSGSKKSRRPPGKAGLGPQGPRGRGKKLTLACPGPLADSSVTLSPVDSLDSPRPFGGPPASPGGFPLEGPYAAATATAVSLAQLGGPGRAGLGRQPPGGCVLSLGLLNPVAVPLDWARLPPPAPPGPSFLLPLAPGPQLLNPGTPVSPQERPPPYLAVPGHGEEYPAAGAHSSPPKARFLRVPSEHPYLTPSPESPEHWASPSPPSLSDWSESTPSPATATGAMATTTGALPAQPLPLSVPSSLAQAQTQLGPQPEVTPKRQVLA
The nature of experiment [10]: small-molecule microarray binders of probe aEGFR, primary screen, biochemical, biotinylated probe, 635/667 nm fluorescence (AID 1097).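 Note: probe is a biotinylated anti-EGFR antibody binding compounds printed on slides; score combines fluorescence near 667 nm and signal to noise of each spot.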 The following applies: higher = more signal.

Calls of active or inactive are those of the source.

Chain of Torsin-1A-interacting protein 2 (Homo sapiens) (Q8NFQ8 whole entry, looked up): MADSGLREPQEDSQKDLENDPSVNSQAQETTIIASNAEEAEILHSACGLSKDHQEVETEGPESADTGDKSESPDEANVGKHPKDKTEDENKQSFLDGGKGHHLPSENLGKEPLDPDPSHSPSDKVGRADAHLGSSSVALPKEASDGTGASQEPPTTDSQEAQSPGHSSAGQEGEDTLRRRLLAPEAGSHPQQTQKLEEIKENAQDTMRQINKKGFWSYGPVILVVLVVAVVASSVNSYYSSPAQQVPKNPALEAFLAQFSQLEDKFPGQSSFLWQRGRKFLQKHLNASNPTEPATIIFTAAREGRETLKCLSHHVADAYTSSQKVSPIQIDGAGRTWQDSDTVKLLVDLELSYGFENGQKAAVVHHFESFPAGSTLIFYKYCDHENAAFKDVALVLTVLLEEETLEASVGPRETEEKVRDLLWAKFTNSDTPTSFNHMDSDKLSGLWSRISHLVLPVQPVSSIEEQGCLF

In the case of `CC(C)[Si](C#CCCCC#N)(Oc1ccccc1Br)C(C)C`, the composite z-score was 0.987 in experiment [1]; 0.86 in experiment [5]; -0.203 in [7]; 0.506 in [8]; 0.653 in experiment [9]; -0.0389 in [10]. The z-score is 1.13 (inactive) in experiment [2], -1.09 (inactive) in experiment [3], -1.96 (inactive) in experiment [4] and -0.146 (inactive) in experiment [6].
As to `O=C(CS)NCCCCCNC(=O)[C@H]1C[C@H]2C(=O)NCC(=O)N2[C@H]1c1ccc(O)cc1`, the composite z-score in experiment [1] is -0.313; in experiment [5], -1.29; in [7], -0.179; in [8] it was -0.177; in experiment [9], -0.905; in experiment [10], -0.132. For the same compound, the z-score in [2] is -2.76 (inactive); in [3], 1.02 (inactive); in experiment [4] it was -1.11 (inactive); in experiment [6], 0.77 (inactive).
`Cc1ccc(S[C@]2(C(=O)NCC(C)C)CC(=O)N(Cc3cc(C(F)(F)F)cc(C(F)(F)F)c3)[C@@H]2c2ccc(CO)cc2)cc1`: the composite z-score is 0.407 in experiment [1]; 0.472 in [5]; 0.522 in [7]; -0.671 in [8]; -0.643 in experiment [9]; -0.073 in experiment [10]. Moreover, the z-score in experiment [2] is -0.463 (inactive); in [3] it was -0.924 (inactive); in experiment [4], -0.429 (inactive); in experiment [6], -0.869 (inactive).
In the case of `O=C1NC(=O)C2C1C=CC(C(O)c1ccc(-c3ccccc3)s1)N2Nc1ccc(Cl)cc1Cl` (stereo not given), the composite z-score was 0.193 in experiment [1]; 3.07 in experiment [5]; 0.214 in [7]; 0.23 in experiment [8]; 0.983 in [9]; -0.106 in experiment [10]. The z-score is -0.863 (inactive) in [2], -1.76 (inactive) in experiment [3], 1.58 (inactive) in experiment [4] and -1.25 (inactive) in [6].
With `Cc1ccc(C2C3C(=O)CC4C(=O)N(c5ccccc5)C(=O)C4C3CN2S(=O)(=O)c2ccc(C)cc2)cc1` (stereo not given), the composite z-score in [1] was found to be 1.32; in [5], 2.93; in experiment [7] it was 0.571; in [8], 0.0835; in [9] it was 1.12; in experiment [10], 0.786. In addition, the z-score is 0.799 (inactive) in experiment [2], 0.499 (inactive) in [3], 1.45 (inactive) in [4] and 0.0125 (inactive) in experiment [6].
As to `C=CCN1Cc2ccccc2[C@@H]2OC(c3ccc(OCCCO)cc3)=N[C@]2(CCS(=O)(=O)c2ccccc2)C1=O`, the composite z-score in experiment [1] is 1.55; in experiment [5], 3.35; in experiment [7] it was 0.0642; in experiment [8] it was 0.704; in experiment [9], 1.01; in experiment [10], -0.0261. The z-score in [2] was 0.863 (inactive); in experiment [3], 1.45 (inactive); in experiment [4], 3.51 (inactive); in experiment [6] it was 0.953 (inactive).
Regarding `COCCCNC(=O)[C@]1(Cc2ccccc2)N=C(c2ccc(OCCCO)cc2)O[C@@H]1c1ccccc1CN=[N+]=[N-]`, the composite z-score in [1] came out at 1.55; in experiment [5], 3.59; in experiment [7], 0.195; in experiment [8] it was 0.53; in experiment [9], 1.08; in experiment [10], 0.0326. Besides, the z-score in experiment [2] is -2.05 (inactive); in experiment [3], 1.05 (inactive); in experiment [4], 0.842 (inactive); in [6], 1.03 (inactive).
In the case of `COCCCNC(=O)[C@@H]1c2ccccc2C(=O)N(Cc2ccccc2OC)[C@H]1c1ccc(CO)cc1`, the composite z-score in experiment [1] was -0.244; in [5], 2.56; in experiment [7], -0.157; in experiment [8], 1.68; in experiment [9] it was 0.876; in experiment [10], -0.115. Besides, the z-score in experiment [2] was 0.118 (inactive); in experiment [3], -0.757 (inactive); in experiment [4] it was -0.921 (inactive); in experiment [6] it was -0.0935 (inactive).
Regarding `O=C(NC1CC1)[C@@H]1c2ccccc2C(=O)N(C2Cc3ccccc3C2)[C@H]1c1ccc(CO)cc1`, the composite z-score was 1.44 in experiment [1]; 3.1 in experiment [5]; -0.0441 in [7]; 0.976 in experiment [8]; 0.722 in experiment [9]; -0.16 in experiment [10]. For the same compound, the z-score in experiment [2] was -0.0411 (inactive); in [3], 0.682 (inactive); in [4] it was -0.514 (inactive); in experiment [6], 0.628 (inactive).
Take `O=C(NC1CC1)[C@@H]1c2ccccc2C(=O)N(Cc2cc(F)cc(C(F)(F)F)c2)[C@H]1c1ccc(CO)cc1`: the composite z-score in [1] was 1.35; in experiment [5], 2.85; in [7] it was 0.0351; in experiment [8] it was 0.235; in [9] it was -0.418; in [10] it was -0.177. In addition, the z-score is -1.02 (inactive) in [2], -1.15 (inactive) in [3], -0.926 (inactive) in experiment [4] and -0.213 (inactive) in experiment [6].
`COc1ccc([Si](C)(C)[C@H]2[C@H](CCn3cc([C@H](O)c4ccccc4)nn3)O[C@@]3(C(=O)N(C)c4ccccc43)[C@@H]2C)cc1`: the composite z-score in [1] is -0.133; in [5], 0.446; in experiment [7] it was -0.0317; in experiment [8], 0.176; in experiment [9] it was 0.133; in [10], -0.171. In addition, the z-score in experiment [2] was -2.61 (inactive); in experiment [3] it was 0.644 (inactive); in [4] it was -0.254 (inactive); in experiment [6], 0.271 (inactive).
With `COCC(=C=CC[C@@H](O)c1ccc(OCCO)cc1)C[C@@H](O)c1ccccn1`, the composite z-score in [1] was 0.37; in [5], 0.608; in experiment [7] it was -0.0931; in experiment [8] it was 0.274; in experiment [9] it was -0.0817; in experiment [10] it was 0.361. In addition, the z-score was -0.64 (inactive) in experiment [2], -1.13 (inactive) in experiment [3], -0.0669 (inactive) in experiment [4] and -0.136 (inactive) in experiment [6].
In the case of `CC(C)[Si](C#C[Si](C(C)C)(C(C)C)C(C)C)(O[C@H](C)c1cn(Cc2ccccc2)nn1)C(C)C`, the composite z-score in experiment [1] is 1.04; in experiment [5], 1.92; in [7] it was -0.0936; in experiment [8] it was 0.369; in experiment [9], 0.928; in experiment [10], 0.0026. The z-score in experiment [2] is 0.319 (inactive); in experiment [3] it was 0.497 (inactive); in experiment [4] it was -0.109 (inactive); in experiment [6] it was 1.32 (inactive).
On to `COc1ccccc1CN1C(=O)c2ccccc2[C@@H](C(=O)NCc2ccccc2)[C@@H]1c1ccc(CO)cc1`, for which the composite z-score in [1] is 0.713; in [5], 2.33; in experiment [7], -0.26; in experiment [8] it was 0.286; in [9], 0.271; in experiment [10], -0.336. Moreover, the z-score is 0.649 (inactive) in [2], 0.417 (inactive) in experiment [3], 0.253 (inactive) in [4] and 0.409 (inactive) in experiment [6].
As for `COCCOC(=O)N1C(=O)[C@@]2(c3ccccc31)[C@H](c1ccc(OCCO)cc1)N1[C@H](c3ccccc3)[C@H](c3ccccc3)OC(=O)[C@H]1[C@@H]2C(=O)N1CCc2cc(OC)c(OC)cc2C1`, the composite z-score came out at 1.53 in [1]; 3.09 in [5]; 0.284 in [7]; 1.12 in experiment [8]; 1.14 in experiment [9]; 0.246 in experiment [10]. Also, the z-score in experiment [2] was 1.93 (inactive); in experiment [3] it was 0.856 (inactive); in [4], 4.71 (inactive); in experiment [6] it was 0.0474 (inactive).
